High-throughput results deposited in PubChem BioAssay by several laboratories.
TIM10 inh – inhibits growth of TIM10 yeast strain | inhibition, % at 10 µM | AID 463195 | S. cerevisiae TIM10 strain growth, BacTiter-Glo luminescence, 24 h | 330,000 compounds, 1.4% hits;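 active = inhibition of 40% or more at the single tested concentration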;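 note: wild-type TIM10 isogenic control strain grown at permissive 25 °C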
tim23-1 inh – growth inhibitors of tim23-1 mutant yeast. S. cerevisiae tim23-1 growth, BacTiter-Glo luminescence, 24 h. inhibition, % at 20 µM. 330,000 compounds, 1.3% hits. AID 463212;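 active = growth inhibition of the mutant yeast at or above 50%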;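 note: temperature-sensitive mutant grown at 25 °C; plate controls were DMSO-treated mutant yeast for no effect and medium wells lacking yeast for full effect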
NALP3 yeast inh – NALP3 inhibition in yeast | AID 2825 | Yeast reconstituted NLRP3/ASC/caspase-1, beta-gal luminescence, 24 h | inhibition, % at 10 µM | 330,000 compounds, 0.39% hits;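 active = inhibition of 50% or more; inactive = inhibition below 50%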;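 note: plate controls were induced DMSO wells for no effect and uninduced yeast grown without galactose for full effect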
tim10-1 inh – growth inhibitors of tim10-1 mutant yeast; S. cerevisiae tim10-1 ts strain growth, BacTiter-Glo, 24 h; inhibition, % at 20 µM; 330,000 compounds, 2.2% hits; AID 463190;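 active = inhibition of at least 40%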;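 note: mutant grown at 25 °C; 0% = DMSO wells with yeast and 100% = wells holding no yeast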
SKKanGAS inh – inhibitors of SKKanGAS S. pyogenes growth in kanamycin (SK-promoter or general growth effect); AID 1662; 300,000 compounds, 1.3% hits; BacTiter-Glo, 6 h; inhibition, % at 7.5 µM;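 active = mean replicate score, as percent of positive control median, at least 50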;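 note: strain carries kanamycin resistance gene driven by streptokinase promoter and grows in 40 µg/ml kanamycin; loss of luminescence reflects streptokinase promoter inhibition or plain growth inhibition; 0% = median of DMSO wells and 100% = positive control at its reference dose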
An asterisk follows results filed as active; . = no result given. Rows were chosen to be rich in hits. Some 4.6% of all compounds tested hit in one or more screens of this group.

SMILES | TIM10 inh | tim23-1 inh | NALP3 yeast inh | tim10-1 inh | SKKanGAS inh
COc1cccc(C(=O)Oc2ccc(/C=N/Nc3ccc(C(=O)O)cc3)cc2OC)c1 | 8.7 | 28.7 | 1.4 | 0.1 | 54.7*
COc1ccc(/C=C2\Oc3ccccc3C2=O)cc1 | -0.5 | 31.5 | 45.2 | -5.0 | .
N#CCC(=O)Nc1ccc(C(=O)OC(C(=O)Nc2cc(C(F)(F)F)ccc2Cl)c2ccccc2)cc1 (configuration not stated) | 6.3 | 13.8 | 25.3 | 11.1 | 61.4*
O=C(NCCc1ccccc1)c1ccc2c(c1)S(=O)(=O)c1cc(Cl)ccc1C2=O | -1.2 | -5.1 | 7.6 | -17.3 | .
O=C(Nc1nnc(C2=COCCO2)o1)c1cccc(Br)c1 | 7.3 | 3.7 | 10.5 | 24.6 | 99.6*
COc1cc(C)c(CN2CCN(S(=O)(=O)c3ccc(Cl)s3)CC2)cc1OC | 0.3 | 30.3 | 16.1 | -4.4 | .
Cc1c(Cl)cccc1NC(=S)N1CCOCC1 | -1.0 | 6.9 | 11.0 | -3.9 | 4.6
CCC1(C)Cc2ccccc2-c2c1c(=O)n(Cc1ccccc1)c1nnnn21 (configuration not stated) | 2.5 | 11.5 | 3.7 | 19.0 | 68.6*
O=C(OCC(=O)N1CCN(C(=O)c2ccco2)CC1)c1cc(-c2cccc(Br)c2)nc2ccccc12 | 28.8 | 36.6 | 30.5 | 16.7 | 53.4*
COc1ccc(C(=O)COC(=O)c2cnc(C)cn2)cc1OC | -4.4 | 13.4 | 14.6 | 7.6 | .
Cc1ccc(/C=N\Nc2cn[nH]c(=O)c2Cl)cc1 | 31.7 | 40.8 | 2.6 | 27.6 | 2.0
CCCn1c(NC(=O)c2ccccc2Br)nc2ccccc21 | -4.1 | 41.0 | 3.5 | 30.0 | 57.9*
CCN1C(=O)[C@H]2[C@H]3CN=C(SCc4ccc(C)cc4)N3[C@@](CC)(C(=O)OC)[C@H]2C1=O | -20.0 | 31.0 | . | 13.5 | .
Cc1ccc(NC(=O)C2CCN(c3ncnc4sc(C)c(C)c34)CC2)cc1S(=O)(=O)N(C)C | 7.5 | -6.7 | -5.6 | -10.9 | 3.7
CCCN1CCN(S(=O)(=O)c2ccc3c(c2)NC(=O)C(C)S3)CC1 (configuration not stated) | 1.2 | -4.4 | 9.8 | -10.9 | 2.0
CC1(C)CC(NC(=O)c2ccccc2F)CC(C)(C)N1 | -0.2 | -7.2 | -8.3 | -12.1 | 0.0
COc1ccc(-c2nc(NC(C)=O)sc2-c2ccc(OC)cc2)cc1 | 23.6 | 24.5 | 0.6 | 23.7 | 66.7*
CCOc1ccc(OCCCC(=O)N(CC)CC(=O)Nc2c(F)cccc2F)cc1 | 20.6 | 24.8 | 6.6 | 26.8 | .
COC(=O)N/N=C/c1c(C)c(C(=O)c2ccc(F)cc2)n2ccccc12 | 21.7 | 26.4 | 33.5 | 29.5 | -4.3
COCCSc1nnc(NC(=O)C2CC(=O)N(CCc3ccc(F)cc3)C2)s1 (configuration not stated) | 3.3 | 2.9 | 15.4 | -4.9 | -0.1
Cc1nn(-c2ccc(Cl)c(Cl)c2)c(=O)c2ccccc12 | 9.3 | 5.0 | 0.0 | 13.9 | 2.4
Cc1onc(-c2c(Cl)cccc2Cl)c1C(=O)NC1C(=O)N2C1SC(C)(C)C2C(=O)O (configuration not stated) | 9.3 | -7.2 | 2.1 | 10.8 | 79.3*
CCOC(=O)c1c(-c2ccc(C)o2)csc1NC(=O)CN1CCOCC1 | 18.5 | 0.5 | 17.6 | 17.2 | -6.4
CC(C)(C)c1ccc(C(=O)Nc2ccc(F)cc2)s1 | 22.8 | 41.2 | 11.7 | 16.7 | 53.1*
COc1ccc(OCCCC(=O)Nc2nc(-c3ccccn3)cs2)cc1 | 15.0 | 18.4 | 27.5 | -11.0 | 72.8*
SMILES | TIM10 inh | tim23-1 inh | NALP3 yeast inh | tim10-1 inh | SKKanGAS inh
CC(=O)c1c(C)[nH]c(C(=O)C(C)Sc2nnc(NC3CC3)s2)c1C (configuration not stated) | -1.0 | 8.0 | 9.7 | 0.1 | .
COc1ccc(Cl)cc1C(=O)NNC(=S)NC(=O)c1ccc(F)c(F)c1 | 17.8 | 9.4 | 37.5 | -2.3 | 98.9*
CN(C)c1ccnc2c[cH-]cc12.[Fe].c1ccc(-[c-]2[c-](-c3ccccc3)[c-](-c3ccccc3)[c-](-c3ccccc3)[c-]2-c2ccccc2)cc1 (configuration not stated) | 11.6 | 12.4 | -3.3 | 33.9 | 86.0*
CC(C)(C)c1ccc(CN(Cc2ccco2)Cc2nnnn2C2CCCC2)cc1 | 22.0 | 11.5 | 15.4 | 18.1 | 51.2*
CC(=O)Nc1ccc(NC(=O)Cc2ccc(S(=O)(=O)N3CCCCC3)cc2)cc1 | -4.1 | 8.1 | 14.8 | 9.0 | .
COc1ccc2nc(N)sc2c1 | 5.1 | 0.5 | -3.3 | 12.9 | -8.0
Cc1ccc(C(=O)NC(=S)NNC(=O)c2ccc([N+](=O)[O-])cc2)cc1 | 12.3 | 25.5 | 30.2 | 6.2 | 79.5*
Oc1ccc(F)cc1-c1cc(-c2ccc3c(c2)OCCO3)n[nH]1 | 17.5 | -6.1 | 23.7 | 3.5 | 55.9*
Cc1cccc2cccnc12 | -4.6 | -7.2 | 7.1 | -14.8 | .
CCN(c1ccc(OC)cc1)S(=O)(=O)c1nnc(NC(=O)c2ccccc2Cl)s1 | 14.4 | 17.2 | 16.5 | 12.3 | 50.2*
CCOc1ccc(C(=O)N2CCC3(CC2)NCCc2[nH]cnc23)cc1 | 1.8 | 7.8 | 3.1 | -4.3 | 0.1
O=C(N/N=C/c1c(O)n(-c2ccccc2Cl)c(=O)c2ccccc12)C1COc2ccccc2O1 (configuration not stated) | -2.2 | -6.2 | -0.6 | 29.4 | 78.6*
O=C(NCc1cccnc1)[C@@H]1CC=C[C@@H]2CCN(Cc3ccccc3)C(=O)[C@@H]21 | 3.2 | 14.5 | 19.5 | 0.4 | 1.9
O=C(CSC1=NS(=O)(=O)c2ccccc2N1)Nc1ccccc1F | -4.1 | 25.5 | 10.1 | 11.4 | 23.2
CCCn1c(SC(C)C(=O)NC2CC2)nnc1-c1ccncc1 (configuration not stated) | 0.3 | 4.0 | -4.1 | -2.9 | .
O=C(CSc1ccccc1)N1CCN(C(=O)c2ccco2)CC1 | 9.9 | 9.4 | 5.3 | 8.8 | 4.1
CN(C)CCNC=C(C(=O)Nc1ccc(Cl)cc1Cl)C(=O)Nc1ccc(Cl)cc1Cl | 9.1 | 13.6 | 31.4 | 15.0 | 55.5*
COc1ccc(OCC(=O)NCCNC(=O)c2cccnc2)cc1 | -1.9 | -5.9 | 13.3 | -13.2 | 0.5
CCCCCn1c(N)c(-c2nc3ccccc3s2)c2c([N+](=O)[O-])nn(CC)c(=O)c21 | 0.2 | 15.4 | 5.4 | 7.7 | 54.3*
N#CC(C(=O)C12CC3CC(CC(C3)C1)C2)c1nc2ccccc2[nH]1 (configuration not stated) | 9.1 | 33.1 | -2.0 | 11.8 | 80.1*
Cc1ccc(C(=O)CC(=O)COc2ccc(Cl)cc2)cc1 | -8.0 | 12.6 | 13.5 | 20.4 | 63.7*
Cn1c(=NC(=O)CS(=O)(=O)c2ccccc2)sc2ccccc21 | -5.7 | 6.0 | 9.0 | 7.2 | -9.4
N=C(N)c1ccc(OCCCCCOc2ccc(C(=N)N)cc2)cc1 | -21.6 | -28.1 | 34.3 | 18.1 | 108.0*
CCOC(=O)c1csc(Nc2nc3ccc(F)cc3s2)n1 | 22.4 | 19.7 | 4.6 | 31.8 | 52.7*
N#C/C(=C(/O)COc1ccc(Cl)cc1)c1nc2ccccc2s1 | 17.1 | -8.5 | 5.2 | -12.0 | 89.9*
COc1cccc2sc3ccc(C#Cc4ccc(N)cc4)cc3c(=O)c12 | 25.9 | 26.4 | -26.6 | 34.8 | 76.0*
